Bioassay records as filed in PubChem BioAssay.
VP16 counter = VP16 counterscreen qHTS for inhibitors of ROR gamma transcriptional activity. Drosophila S2 Gal4-VP16 UAS-luciferase, luminescence, 20 h. Potency, µM (highest dose often 53.6 µM), for inactives: top-dose activity, negative = inhibition, usual class: inhibitors. 310,000 tested, 3.5% active. AID 2546, 2010;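 also: Gal4-VP16 expression switched on by copper sulfate through the metallothionein promoter; nearly all actives have a fitted effect of over 50% in size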
KinaseGlo FLuc = Counterscreen for Luciferase (Kinase-Glo TM) Inhibition | Luciferin 4-monooxygenase (Photuris pensylvanica), Q27757 | Kinase-Glo luciferase, ATP luminescence, 8 min | Potency, µM (top dose mostly 38.3 µM), inactives show at the highest dose activity change, negative = inhibition, hits mostly inhibitors | 200,000 tested, 0.28% active; also: nearly all actives have a fitted effect of over 60% in size
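Inhibition of Kinase-Glo luciferase light generation was assessed at 10 uM ATP in pH 7.2 imidazole buffer, with luminescence measured after eight minutes at ambient temperature.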
RORgamma inh = qHTS for inhibitors of ROR gamma transcriptional activity. Nuclear receptor ROR-gamma (Mus musculus), P51450. Drosophila S2 Gal4-RORgamma UAS-luciferase reporter, 20 h. Potency, µM (highest dose often 53.6 µM), for inactives: at the highest dose activity change, negative = inhibition, actives largely listed as inhibitors. 310,000 tested, 5.4% active. AID 2551, 2010; also: nearly all actives have a fitted effect of over 60% in size
Target sequence (P51450 whole entry, looked up, the tested form may be a part): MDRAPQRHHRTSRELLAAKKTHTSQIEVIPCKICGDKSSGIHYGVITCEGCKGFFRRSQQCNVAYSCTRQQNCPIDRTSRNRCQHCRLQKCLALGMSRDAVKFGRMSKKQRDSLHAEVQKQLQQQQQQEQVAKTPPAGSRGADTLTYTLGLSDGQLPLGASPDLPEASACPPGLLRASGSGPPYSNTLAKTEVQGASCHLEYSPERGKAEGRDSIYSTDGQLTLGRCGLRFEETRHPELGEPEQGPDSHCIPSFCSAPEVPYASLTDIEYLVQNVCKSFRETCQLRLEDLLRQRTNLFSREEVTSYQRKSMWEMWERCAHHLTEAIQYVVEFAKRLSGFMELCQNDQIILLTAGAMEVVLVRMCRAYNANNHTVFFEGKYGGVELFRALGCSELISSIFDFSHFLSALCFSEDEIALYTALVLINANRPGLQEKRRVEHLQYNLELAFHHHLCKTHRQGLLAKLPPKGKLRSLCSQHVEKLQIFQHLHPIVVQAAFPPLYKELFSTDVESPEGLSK
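Compounds are pin-transferred onto Drosophila Schneider cells expressing a copper-inducible Gal4–ROR gamma transactivation domain fusion. After 1 hr, copper sulfate is added to 700 uM final; luciferase is read 20 hr later.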
* = called active by the depositor; u = inconclusive; x = no result shown; ! = not active in a repeat; [ ] = another dose, or the depositor's remark. A selection: hits, their analogues and other compounds. The true share with any hit is near 6.2%. Calls follow the shape of the dose curve; as a rule, active = well fitted curve in the direction sought with a large enough effect; inconclusive = small, poorly fitted or top-dose-only effect, or another doubt; inactive = no such curve, though single readings can be large; an effect the other way counts as inactive or inconclusive. % is scaled to controls: 0 for no effect and ±100 for the full control effect; potency is read from the fitted curve at half-maximal effect.

SMILES	VP16 counter	KinaseGlo FLuc	RORgamma inh
CCOC(=O)Nc1ccc2c(c1)N(C(=O)CCN(CC)CC)c1ccccc1CC2	-15.9%	x	-2.2%
O=C1c2c(O)ccc([N+](=O)[O-])c2C(=O)c2c([N+](=O)[O-])ccc(O)c21	11.2µM*	x	6.31µM*
O=C(Nc1nnc(-c2ccncc2)o1)C1CCCCC1	u	1.5%	10µM*
CCOC(=O)c1[nH]cnc1C(=O)Nc1ccc([N+](=O)[O-])cc1	-12.2%	x	-0.3%
S=c1[nH]nc(-c2ccco2)n1/N=C/C=C/c1ccccc1	u	-2.9%	2.51µM*
Oc1cccc(-c2nc3c4c(ncn3n2)-c2ccccc2CC42CCCC2)c1	25.1µM*	-5.4%	u
COc1ccc(NC(=O)N2CCc3nc(-c4ccc(OC)cc4C)c4c(c3C2)CO[C@@H](c2ccccc2)C4)cc1	x	-0.4%[7.66 µM]	x
COc1cccc(C(=O)NC(=S)N2c3ccccc3CC2C)c1OC (stereo not given)	14.1µM*	x	3.98µM*
COCCNC(=O)C(=O)Nc1ccc(Cl)cc1C	2.2%	1.8%	13.1%
CC(=O)OCC(=O)Nc1ccc([N+](=O)[O-])cc1Cl	6.7%	7.6%	-40.4%
Nc1ccc(/C=C/c2ccc(N)cc2S(=O)(=O)O)c(S(=O)(=O)O)c1	-11.5%	x	25.1%
COc1ccc(-n2c(-c3ccc(Cl)cc3)c[n+]3c2CCCCC3)cc1	-11.3%	x	30.9%
O=c1nc(-c2ccccc2)c(-c2ccccc2)n[nH]1	5.3%	x	17.3%
CC(=O)NCCNc1ncncc1-c1ccccc1C	-0.4%	x	-3.8%
Nc1nc2ccccc2n1C(=O)c1ccco1	u	u	11.2µM*
Cc1cccc(NC(=O)CSc2nc3c([nH]c4ccccc43)c(=O)n2C)c1	u	-0.2%	12.6µM*
O=C(Nc1ccc(F)cc1)Nc1cc(OCC(F)(F)F)cc(OCC(F)(F)F)c1	6.31µM*	5.1%	u
C=C(C)COc1ccc(-c2[nH]ncc2Oc2ccc(OC)cc2)c(O)c1	u	x	12.6µM*
NC[C@@H]1O[C@H](c2ccccc2)Cc2c1ccc(O)c2O	25.1µM*	-0.3%	28.2µM*
Cc1ccc2c(c1)C1CN(C)CCC1N2C(=O)COc1ccccc1F (stereo not given)	0.5%	x	-0.9%
O=C(NCC1CCCO1)c1ccccc1 (stereo not given)	0.8%	-2.7%	-11.7%
CN(C)/N=N/c1nc[nH]c1C(N)=O	4.0%	-6.9%	-12.7%
Cc1cccc(NC(=S)NNC(=O)c2csc3c2CCCC3)c1	-10.4%	1.6%	u
COc1ccc(C(C[N+](=O)[O-])c2c(-c3ccccc3)cc3ccccn23)cc1 (stereo not given)	-14.8%	9.5%	-9.7%
COc1ccc(/C=C2\NC(=S)N(CC3CCCO3)C2=O)c(OC)c1C (stereo not given)	u	1.3%	u
SMILES	VP16 counter	KinaseGlo FLuc	RORgamma inh
O=C(CSc1nnc(-c2ccco2)o1)Nc1ccccc1Cl	21.6%	x	0.4%
COC(=O)C/C=C/C(C)C(OCc1cccc(Br)c1)C(C)C(OC)C1CCCCC1 (stereo not given)	-0.6%[10 µM]	x	1.0%[10 µM]
CC(CCc1ccccc1)NC(=O)CCC(=O)N1CCC(C(=O)O)CC1 (stereo not given)	-1.7%	x	-10.0%
CCOC(=O)N1CCN(Cc2nc3cc(NC(=O)c4ccco4)ccc3n2C)CC1	-12.2%	x	3.7%
O=C(CSc1nc2ccccc2s1)N1CCCCC1	-9.1%	16.9%	36.7%
Cn1c(CN2CCOCC2)nnc1SCc1ccc(C#N)cc1	-13.6%	0.2%	-30.2%
CN(c1ccccc1)S(=O)(=O)c1ccc(C(=O)Nc2nnc(C3=COCCO3)o2)cc1	4.47µM*	-2.2%	1.12µM*
C#CCn1c(=NC(=O)c2ccc(Cl)s2)sc2cccc(OC)c21	-17.3%	3.6%	2.24µM*
Fc1ccc(NC(=S)NC2CCN(Cc3ccccc3)CC2)cc1	-8.1%	2.0%	u
Cc1ccc(C(=O)N2CCc3ccccc32)o1	-18.4%	12.6µM*	u
CCNc1ncc2nc(-c3ccc(OC)cc3)c(=O)n(Cc3ccc(F)cc3)c2n1	-9.3%	x	-7.0%
CCC/C(=N\NC(=O)c1ccco1)c1ccc(Cl)s1	17.8µM*	x	11.2µM*
COc1ccccc1Nc1nnc(SCC2CCCCO2)s1 (stereo not given)	-20.6%	8.91µM*	6.8%
COc1ccc(-n2ncc3c2CC(C)(C)CC3NC(=O)CCN2CCCC2=O)cc1 (stereo not given)	-29.2%	x	2.3%
CCN(CC)c1ccc(C(=O)N2CCN(Cc3ccccc3)CC2)cc1	-11.0%	0.7%	-1.3%
Cc1ccc(NC(=O)c2nsc(Cl)c2Cl)cc1	-7.3%	x	-16.4%
COc1ccc(NC(=O)CC2SC(=O)NC2=O)cc1 (stereo not given)	12.6µM*	x	11.2µM*
Cc1cccc(OCc2n[nH]c(=S)o2)c1C	25.0%	-0.2%	u
COC(=O)N/N=C/c1cc(C)n(-c2cccc3ccccc23)c1C	-5.5%	-3.3%	-17.5%
Cc1cccc(CNc2cc(-c3ccc(C(=O)N(C)C)cc3)ncn2)c1	-10.4%	-5.2%	18.8%
COc1ccc(C2Nc3ccccc3C(=O)N2O)cc1OC (stereo not given)	13.3%	-1.8%	-18.4%
COc1ccc2c(c1OC)CN1CCc3cc4c(cc3[C@@H]1[C@@H]2O)OCO4	5.1%	0.1%	15.9%
O=C(CSc1nnc(NC(=O)c2cccc(F)c2)s1)NCC1CCCO1 (stereo not given)	-18.4%	x	-30.1%
COc1cccc(-c2nnc(SCC(=O)Nc3cc(C)on3)o2)c1	-18.7%	0.9%	12.6µM*
CNC(=S)Nc1cc(OC)ccc1OC	u	6.6%	11.2µM*
SMILES	VP16 counter	KinaseGlo FLuc	RORgamma inh
Cc1cc(C)c(NC(=S)NC(=O)c2ccc(-c3ccccc3)cc2)c(C)c1	5.62µM*	1.9%	4.47µM*
Cc1ccc(C#CC2C=CC(Oc3ccc4c(c3)OCO4)C(CO)O2)c(C)c1 (stereo not given)	-5.7%[10 µM]	x	17.9%[10 µM]
O=C(CCCn1c(=S)[nH]c2cc3c(cc2c1=O)OCO3)N1CCN(c2ccccn2)CC1	u	-1.7%	12.6µM*
O=C(COC(=O)c1ccc(Br)cc1)NCCN1C(=O)CSC1=O	3.4%	-5.5%	-9.8%
COc1ccccc1/C=C/C(=O)NC(=S)N1CCN(C)CC1	15.8µM*	x	11.2µM*
O=C(C1CC=CCC1)N1CCC(CO)(Cc2ccc(Cl)cc2)CC1 (stereo not given)	-1.0%	2.1%	13.9%
S=C(NCCNC(=S)Nc1ccccc1Cl)Nc1ccccc1Cl	-15.4%	x	u
Cc1cccc(NC(=O)CCCc2ccccc2)c1C	-12.7%	x	-16.3%
CCOc1ccc(CNC(=O)CN2C(=O)C(c3ccccc3)Oc3cccnc32)cc1 (stereo not given)	5.2%	x	u
Cc1nc2ccccc2c(=O)n1NC(=O)c1ccc([N+](=O)[O-])cc1	7.6%	0.3%	-0.1%
Cc1ccc(SCc2nc(-c3ccncc3)no2)cc1	7.2%	0.4%	36.8%
Clc1ccc2nsnc2c1NC1=NCCN1	u	x	-0.8%
